Several values for one entry are separate records, joined by “and”; a condition that tells them apart may be missing. Equal values may be shown once. About 2,000 (36%) of roughly 5,500 compounds were called active. Not shown: some 18% with an inconclusive outcome. Rule as the data show it: active = normalized growth mostly below about 0.91 (no sharp cut-off); inconclusive = no clear call, values can overlap the other calls; inactive = mostly above about 0.92. Some of the results follow.
Experiment: chemical genetic growth profiling, strain panel (AID 1159580);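 also: tested at 20 µM; growth read once vehicle control cultures reached saturation at 30 °C; 1 = growth at the plate median or of vehicle wells; lower values mean less growth of the strain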
Details: S. cerevisiae deletion strains, growth OD

Measured: normalized growth

C=C1[C@H]2CC[C@@]3(C)[C@H](c4ccoc4)OC(=O)C[C@]13O[C@H]1C[C@H](O)C(C)(C)[C@H](CC(=O)OC)[C@]12C
inactive: locus YAL021C, strain ccr4, hits give low values 0.998 | locus YAL026C, strain drs2, hits give low values 1.05 | locus YAL030W, strain snc1, hits give low values 1.02 | locus YBL061C, strain skt5, hits give low values 1.02 | locus YBR009C, strain hhf1, hits give low values 1.01 | locus YBR021W, strain FUR4, hits give low values 0.985 | locus YBR023C, strain chs3, hits give low values 1.01 | locus YBR171W, strain sec66, hits give low values 1.02 | locus YBR229C, strain ROT2, hits give low values 0.999 | locus YBR231C, strain swc5, hits give low values 1.04 | locus YBR279W, strain paf1, hits give low values 1.02 | locus YCL011C, strain gbp2, hits give low values 1.01 | locus YCL016C, strain dcc1, hits give low values 1 | locus YCL029C, strain bik1, hits give low values 1.01 | locus YCL061C, strain MRC1, hits give low values 1.03 | locus YCL069W, strain vba3, hits give low values 1.02 | locus YCR088W, strain abp1, hits give low values 1.02 | locus YDL005C, strain med2, hits give low values 1.02 | locus YDL035C, strain GPR1, hits give low values 1 | locus YDL040C, strain nat1, hits give low values 1.02 | locus YDL074C, strain BRE1, hits give low values 0.99 | locus YDL101C, strain DUN1, hits give low values 1 | locus YDL134C, strain PPH21, hits give low values 1 | locus YDL185W, strain tfp1, hits give low values 1.03 | locus YDL192W, strain arf1, hits give low values 1.02 | locus YDR001C, strain nth1, hits give low values 1.02 | locus YDR069C, strain doa4, hits give low values 1.03 | locus YDR101C, strain arx1, hits give low values 1.01 | locus YDR137W, strain rgp1, hits give low values 0.975 | locus YDR159W, strain sac3, hits give low values 1.04 | locus YDR162C, strain NBP2, hits give low values 1.01 | locus YDR195W, strain ref2 1.03 | locus YDR297W, strain sur2, hits give low values 1.03 | locus YDR318W, strain mcm21, hits give low values 1.02 | locus YDR334W, strain swr1, hits give low values 1.02 | locus YDR335W, strain msn5, hits give low values 1.02 | locus YDR388W, hits give low values 1.02 | locus YDR392W, strain spt3, hits give low values 0.927 | locus YDR502C, strain sam2, hits give low values 1.02 | locus YEL003W, strain gim4, hits give low values 1.03 | locus YEL037C, strain rad23, hits give low values 1.01 | locus YEL061C, strain CIN8 (second series), hits give low values 1.02 | locus YEL061C, strain CIN8, hits give low values 0.998 | locus YER015W, strain faa2, hits give low values 1.03 | locus YER016W, strain bim1, hits give low values 1.02 | locus YER110C, hits give low values 1.02 | locus YER111C, strain swi4, hits give low values 1.03 | locus YER155C, strain BEM2 (second series), hits give low values 1.04 | locus YER155C, strain BEM2, hits give low values 1 | locus YER167W, strain BCK2, hits give low values 1 | locus YFR010W, strain ubp6, hits give low values 1.04 | locus YGL078C, strain dbp3, hits give low values 1.02 | locus YGL086W, strain mad1, hits give low values 1 | locus YGL167C, strain pmr1, hits give low values 1.02 | locus YGL173C, strain kem1, hits give low values 1.04 | locus YGL227W, strain vid30, hits give low values 1.03 | locus YGL240W, strain doc1, hits give low values 1.02 | locus YGL248W, strain PDE1, hits give low values 0.999 | locus YGL253W, strain hxk2, hits give low values 1.03 | locus YGR078C, strain PAC10, hits give low values 0.999 | locus YGR135W, strain pre9, hits give low values 1.02 | locus YGR252W, strain gcn5, hits give low values 1.02 | locus YHR013C, strain ard1, hits give low values 1 | locus YHR027C, strain rpn1, hits give low values 1.02 | locus YHR030C, strain SLT2, hits give low values 0.986 | locus YHR079C, strain IRE1 (second series), hits give low values 1.02 | locus YHR079C, strain IRE1, hits give low values 0.977 | locus YHR094C, strain hxt1, hits give low values 1.02 | locus YHR129C, strain ARP1, hits give low values 1.01 | locus YHR142W, strain chs7, hits give low values 1.01 | locus YHR200W, strain rpn10, hits give low values 1 | locus YIL066C, strain RNR3, hits give low values 1.01 | locus YIL073C, strain SPO22, hits give low values 1.07 | locus YIL125W, strain kgd1, hits give low values 1.01 | locus YIR030C, strain dcg1, hits give low values 1.02 | locus YJL092W, strain hpr5, hits give low values 1.03 | locus YJL095W, strain BCK1 (second series), hits give low values 1.02 | locus YJL095W, strain BCK1, hits give low values 1 and 0.979 | locus YJL115W, strain asf1, hits give low values 1.02 | locus YJL129C, strain trk1, hits give low values 1.02 | locus YJL134W, strain LCB3, hits give low values 1.01 | locus YJL154C, strain vps35, hits give low values 1.02 | locus YJL164C, strain tpk1, hits give low values 1 | locus YJL166W, strain qcr8, hits give low values 1.03 | locus YJL168C, strain set2, hits give low values 1.02 | locus YJL187C, strain SWE1 (second series), hits give low values 1 | locus YJR043C, strain POL32, hits give low values 0.991
